Most compounds without a hit are left out; they make up all but 4% or so of the library.
TRHR agonist – activates the human TRH receptor; TRHR cells, calcium flux fluo-8, FDSS agonist mode; activation, % at 2 µM; actives 0.18% (n = 360,000)
Target sequence (P34981 whole entry, looked up): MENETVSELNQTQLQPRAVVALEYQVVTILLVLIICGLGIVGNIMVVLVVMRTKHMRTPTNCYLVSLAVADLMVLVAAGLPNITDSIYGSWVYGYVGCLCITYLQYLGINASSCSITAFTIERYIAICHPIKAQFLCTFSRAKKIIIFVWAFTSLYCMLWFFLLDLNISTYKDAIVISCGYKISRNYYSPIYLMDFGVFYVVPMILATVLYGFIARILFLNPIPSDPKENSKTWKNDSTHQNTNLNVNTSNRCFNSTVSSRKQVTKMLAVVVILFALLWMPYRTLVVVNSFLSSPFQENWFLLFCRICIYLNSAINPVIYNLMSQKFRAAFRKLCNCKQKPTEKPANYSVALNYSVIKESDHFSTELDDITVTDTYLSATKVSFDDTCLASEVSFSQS
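Fluo-8-loaded TRHR cells; 10 s baseline, compound added, kinetic Ca2+ fluorescence read 1/s, agonist mode.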
GRP78 ERSR act – induces the endoplasmic reticulum stress response in human glioma cells; U87-MG GRP78 promoter luciferase reporter, 16 h; Potency, µM, most hits filed as activators; actives 0.02% (n = 420,000); AID 602332; active = well fitted activation curve with a large enough effect; note: series mostly up to about 76 µM; nearly all actives have a fitted effect of over 35% in size
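Stably transfected U87-MG human glioma cells carrying a GRP78-based luminescent sensor were seeded at 1000 cells/well, pin-dosed with compounds and incubated 16 h. Luciferase reagent was then added, and end-point luminescence was read after 10 min at room temperature.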
TRHR PAM – allosterically enhances the human TRH receptor; P34981; TRHR cells, fluo-8 calcium fluorescence, EC20 TRH enhancement; enhancement, % at 2 µM; actives 0.66% (n = 360,000); AID 493056; in the data active = enhancement above about 30%
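Enhancer read-out: after compound pinning and an initial kinetic agonist-mode read, an EC20 of TRH (10 nM final) was injected and fluo-8 calcium signal (Ex 480/Em 530) followed at 1 s/cycle for 100 cycles in TRHR-expressing cells.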
D1 antagonist – blocks dopamine activation of the human D1 receptor. activity change, negative = inhibition, % at 10 µM. HEK293 TREx D1 cells, calcium flux, dopamine EC80; stronger effect = lower value. actives 3.2% (n = 360,000). P21728; in the data active = activity change below about -30%
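Kinetic fluorescence of a calcium dye serves as the read-out. D1-expressing Hek293 Trex cells, induced overnight at 30 C, are exposed to compound for 180 s before an EC80 dopamine addition, then read 180 s further.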
D1 PAM – enhances dopamine response at the human D1 receptor. HEK293 TREx D1 cells, calcium flux, dopamine EC20 potentiation. potentiation, % at 10 µM. actives 0.036% (n = 360,000). P21728; in the data active = potentiation above about 30%
D1 agonist – activates the human D1 dopamine receptor; activation, % at 2 µM; P21728; HEK293 T-REx D1 cells, calcium flux, agonist mode; actives 1% (n = 360,000)
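Agonism was scored from calcium flux recorded over 180 s (1 read/s) after pintool compound addition, following a 10-cycle baseline. Cells were inducible force-coupled HEK293 TREx D1, plated overnight at 30 C and loaded with no-wash calcium dye.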
Each line names hits and unclear results; the compound was inactive in the other large screens; ! = not confirmed by another sample. Cut-off read from the data, not from the text of the source, unless noted: active = activation above about 30%; inactive = the rest.

CCCCCCc1cc2cc(-c3nnc(-c4ccccc4OC)o3)c(=O)oc2cc1O	TRHR agonist 147.5, D1 agonist 303.2
Cc1cc(/C=N/NC(N)=S)c(C)n1-c1ccc(Br)cc1	D1 antagonist -49.5
COCCC(=O)N1CCC(Oc2ccc(C(=O)N3CCCC(OC)C3)cc2)CC1 (configuration not stated)	D1 antagonist -35
COc1ccc(-c2onc(C)c2C)cc1S(=O)(=O)NC1CCC(C)CC1 (configuration not stated)	none
NC(=O)c1ccc(-n2nnnc2SCC(=O)Nc2ccccc2)cc1	none
COc1ccc(C(CC(=O)Nc2ccccn2)N2Cc3ccccc3C2=O)cc1 (configuration not stated)	none
COc1cc2c(cc1OC)n(CC(=O)c1ccc(F)cc1)c(=O)n1nc(CCn3nc(C)cc3C)nc21	TRHR PAM 36
O=C(COc1ccccc1O)Nc1ccc(Cl)cc1	D1 antagonist -36
COc1ccc2cc(C(C)=O)c(=O)oc2c1	none
CCCCCCc1cc2cc(-c3nnc(-c4cc(OC)c(OC)c(OC)c4)o3)c(=O)oc2cc1O	none
COc1ccc(-n2ccnc(NCc3cccs3)c2=O)cc1OC	none
O=C(NCc1n[nH]c(=S)n1Cc1ccccc1)c1ccc(Cl)cc1Cl	D1 antagonist -31
COc1ccc(NC2CCCN(C(=O)CCN3Cc4ccccc4C3=O)C2)cc1 (configuration not stated)	D1 antagonist -94
Cn1c(C(=O)NCc2ccccc2F)cc2oc3ccccc3c21	D1 antagonist -57 (no result: GRP78 ERSR act)
CC(C)(C)C(=O)N1CCN(c2nc3ccc(Cl)cc3s2)CC1	D1 antagonist -43
NC(=O)[C@@H]1CC2(CC(c3cccc(NC(=O)COc4ccc(Cl)cc4)c3)=NO2)CN1C(=O)COc1ccc(Cl)cc1 (some centres not stated)	none
CCOC(=O)Cc1csc(NC(=O)Nc2ccc(OC(F)(F)F)cc2)n1	D1 antagonist -36
CC(=O)Oc1ccc(N2C(=O)c3cccc4c([N+](=O)[O-])ccc(c34)C2=O)cc1	D1 antagonist -41
CCc1cccc(CC)c1NC(=O)CO/N=C(\N)CC(=O)NC1CCCCC1	none
Cc1ccccc1CC(=O)NCC1CCCCC1	none
CN1CCCCCC1C(=O)NCC1Cc2cc(-c3cnccn3)ccc2O1 (configuration not stated)	none (no result: TRHR agonist, TRHR PAM, D1 antagonist, D1 PAM, D1 agonist)
CCN(CC)CC#CCC(O)(c1ccccc1)c1ccccc1	none
Cc1ccc2[nH]c3c(N4CCc5ccccc5C4)ncnc3c2c1	D1 antagonist -61
Cc1ccc(NC(=O)C2CC(=O)N/C(=N/N=C/c3ccco3)S2)cc1C (configuration not stated)	D1 antagonist -83
Cc1cc(C)c(NC(=O)CS(=O)CC(=O)Nc2ccc(-n3cnnn3)c(C)c2)c(C)c1 (configuration not stated)	none
CCc1ccc(-c2cn3c(n2)SCC3)cc1	D1 antagonist -86
Cc1ccc(-n2ncc(C(=O)Nc3ccc(Cl)cc3)c2C2CCNCC2)cc1C	D1 antagonist -43.7
Oc1ccc(/C=C/c2ccc3cccc(O)c3n2)cc1Br	GRP78 ERSR act inconclusive, D1 agonist 37
CCOC(=O)C1=CCC2c3c(c4ccccc4n3C)C(=O)C1N2C(=O)OC(C)(C)C (configuration not stated)	none
O=C(CSc1nnc(-c2cccc(Br)c2)o1)N1CCOCC1	TRHR PAM 31
O=C1NC(=O)/C(=C\c2ccccc2Oc2ccc(F)c(F)c2)S1	D1 antagonist -34
C=CCC(C(=O)NC(C)c1ccccc1)C(=O)NC(C)c1ccccc1 (configuration not stated)	D1 agonist 32
COc1ccc(-c2oc3ncn4nc(-c5ccc(Cl)cc5)nc4c3c2-c2ccc(OC)cc2)cc1	none
C#CCOCCOCCOCCNc1nc(N2CCN(C(=O)[C@H]([C@@H](C)CC)n3cc([C@@H](N)CO)nn3)CC2)nc(N2CCN(C(=O)[C@H](CCCCN)n3cc([C@@H](N)C(C)CC)nn3)CC2)n1 (some centres not stated)	none
CCC1CCCCN1C(=S)Nc1ccc(OC(F)F)cc1 (configuration not stated)	D1 antagonist -43
CC(=O)NC12CC3CC(C1)CC(C(=O)OCC(=O)c1cc(C)n(C)c1C)(C3)C2	none (no result: TRHR agonist, TRHR PAM, D1 antagonist, D1 PAM, D1 agonist)
CCOC(=O)N1CCN(C(=O)CN(Cc2ccc(Cl)cc2)S(=O)(=O)c2ccccc2)CC1	D1 antagonist -39
Cc1c(C(=O)c2ccc(F)cc2)c2ccccn2c1CCc1ccccn1	D1 antagonist -54
O=C(C1CCCO1)N1N=C(c2ccc(Br)cc2)CC1c1ccco1 (configuration not stated)	D1 antagonist -71.4
OCC#CCSc1nnc(-c2cccc3ccccc23)o1	none
Clc1ccc(C2=Nn3c(nnc3-c3n[nH]c4c3CCC4)SC2)cc1Cl	TRHR PAM 35.5
CCCc1nc2ccccc2c(C(=O)OCC(=O)Nc2cccc(S(=O)(=O)N3CCOCC3)c2)c1CC	D1 antagonist -34
C[C@H]1CN([C@@H](C)CO)S(=O)(=O)c2ccc(Br)cc2O[C@H]1CN(C)Cc1ccccc1F	none (no result: TRHR agonist, TRHR PAM, D1 antagonist, D1 PAM, D1 agonist)
O=C(Cc1cccs1)Nc1nncs1	none
Cc1ccc(NC(=S)NC2CCN(Cc3ccccc3)CC2)cc1C	D1 antagonist -82
COc1ccc(-c2csc(NS(=O)(=O)c3ccc([N+](=O)[O-])cc3)n2)cc1	D1 antagonist -31.2
COc1cccc(NC(=S)NNC(=O)c2c([N+](=O)[O-])c(C)nn2C)c1	none
COc1ccc(NC(=O)CCC(=O)OCc2ccc(C(=O)Oc3ccc(Cl)cc3)cc2)cc1	D1 antagonist -31
O=C(COC(=O)C1CCN(c2ccc(C(F)(F)F)cn2)CC1)Nc1ccc(Cl)cn1	D1 antagonist -59
COc1ccccc1NCCC(=O)OCC(=O)Nc1cccc(S(=O)(=O)N(C)C)c1	none
Cc1ccc(C(=O)c2oc3ccccc3c2NC(=O)COc2ccccc2Cl)cc1	none
CCOc1ccccc1N1CCN(CC(O)COCc2cccs2)CC1 (configuration not stated)	none
Cc1cc(N)cc(C)c1-c1c(Br)cc(N)cc1Br	none (no result: TRHR agonist, TRHR PAM, D1 antagonist, D1 PAM, D1 agonist)
O=C(NCc1ccccc1Cl)C1CCCN1C(=O)NCc1ccccc1 (configuration not stated)	D1 antagonist -44
COc1cc(/C=N/N2C(=O)CSC2=S)cc(Br)c1O	D1 agonist 44
O=C(CNC(=O)c1ccc(F)cc1)N/N=C/c1cc(Br)ccc1OC(=O)/C=C/c1ccco1	D1 antagonist -45
O=C(COc1ccccc1Cl)Nc1ccc(N2CCN(C(=O)c3ccccc3)CC2)cc1	D1 antagonist -52
COc1ccc(NC(=O)CCS(=O)(=O)c2cc3c(cc2C)NC(=O)CO3)cc1	none
CCCCNC(=S)Nc1ccc(F)cc1	none
C/C(=N\NC(=O)c1c(Cl)c(C)nn1C)c1ccc(NC(=O)COc2ccc(Cl)cc2C)cc1	D1 antagonist -41
CSc1ccc(CNC(=O)CCc2c(C)nn(-c3ccc(N4CCCC4)nn3)c2C)cc1	none
O=C(Cc1ccccc1)Nc1ccc(N2CCCC2)cc1	none

Screens as filed in PubChem.
